High-throughput results from PubChem BioAssay.
PostGolgi yeast: growth inhibition of a yeast mutant, post-Golgi transport screen. post-Golgi transport phenotypic cell assay. inhibition, % at 10 µM. 98,000 tested, 0.9% active. AID 739;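 also: yeast cells grown in 1536-well plates; yeast grown about 18 h at 30C before absorbance read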
TNAP act mid DEA: activators of human TNAP at intermediate phosphate acceptor; P05186; purified TNAP, CDP-star luminescence, 100 mM DEA, 30 min; stronger effect = higher value; scale: 0 levamisole-inhibited, 1 vehicle-only enzyme; activation factor at 20 µM; 64,000 tested, under 10 active; AID 813;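 active = activation factor of at least 2 at 20 µM, relative to controls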
Smad3 FoxH1 inh: Smad3 (human) transcription factor binding inhibition; P84022; TR-FRET Smad3/Dy647-FoxH1 peptide binding, europium anti-His; inhibition, % at 25 µM; 88,000 tested, 0.29% active; AID 630;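 active = compounds that reduce the energy-transfer binding signal between the protein and its labelled peptide by more than half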
PostGolgi ctrl: yeast control strain growth, post-Golgi counter-screen; efflux-deficient yeast background strain, growth absorbance A615, 16 h; inhibition, % at 10 µM; 98,000 tested, 5% active
Cav32 inh: human Cav3.2 channel inhibition, primary screen | B-score at 10 µM | O95180 | 100,000 tested, 4% active | AID 449739 | Cav3.2-expressing cells, Fluo-4 calcium fluorescence FDSS; stronger effect = lower value;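 active = single-dose well whose peak fluorescence ratio is a statistical outlier from its plate by either plate-standardised score or position-corrected B-score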
DAT uptake mod: modulates human dopamine transporter uptake under cocaine | Q01959 | LLC-PK1 hDAT cells, [14C]-dopamine uptake with cocaine IC80; actives deviate in either direction | B-score at 10 µM | 110,000 tested, 1.3% active | AID 449768;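 active = Z score or B-score, a plate-position-corrected score, falls beyond the plate's 99.7% confidence bounds, in either direction; inactive = both scores lie inside the 99.7% bounds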
Target sequence (Q01959 whole entry, looked up): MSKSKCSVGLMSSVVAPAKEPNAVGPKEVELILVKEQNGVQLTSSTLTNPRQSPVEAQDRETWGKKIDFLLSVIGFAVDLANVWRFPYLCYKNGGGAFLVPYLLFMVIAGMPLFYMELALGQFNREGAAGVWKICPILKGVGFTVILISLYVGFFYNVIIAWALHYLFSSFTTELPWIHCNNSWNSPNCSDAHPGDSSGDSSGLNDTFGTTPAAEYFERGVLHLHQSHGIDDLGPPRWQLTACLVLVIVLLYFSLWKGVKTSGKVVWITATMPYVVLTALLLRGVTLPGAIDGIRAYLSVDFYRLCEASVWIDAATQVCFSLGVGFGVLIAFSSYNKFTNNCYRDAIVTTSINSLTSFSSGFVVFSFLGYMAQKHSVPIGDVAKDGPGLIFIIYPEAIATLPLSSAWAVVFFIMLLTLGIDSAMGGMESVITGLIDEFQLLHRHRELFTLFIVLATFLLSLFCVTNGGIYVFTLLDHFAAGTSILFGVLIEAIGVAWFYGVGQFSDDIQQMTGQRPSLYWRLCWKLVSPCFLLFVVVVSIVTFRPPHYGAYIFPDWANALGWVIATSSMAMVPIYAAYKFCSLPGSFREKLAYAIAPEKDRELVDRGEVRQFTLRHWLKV
Each line names hits and unclear results; the compound was inactive in the other large screens. A selection: hits, their analogues and other compounds. The true share with any hit is near 8.7%. Rule as the data show it, unless noted: active = inhibition above about 30%; inactive = the rest.

Cc1nc(C(=O)N(C)C)nn1-c1ccc(Cl)cc1Cl	none (no result: TNAP act mid DEA, Smad3 FoxH1 inh)
CC[C@H](C)/C=C(C)/C=C/C1=CC2=CC(=O)[C@]3(C)OC(=O)[C@@H](C(C)=O)[C@@H]3C2=CO1	Cav32 inh -4 (no result: PostGolgi yeast, TNAP act mid DEA, Smad3 FoxH1 inh, PostGolgi ctrl)
CC(C)Oc1cc(NC(=O)CS(=O)CC(=O)Nc2cccc(C(F)(F)F)c2)c(Cl)cc1Cl (configuration not stated)	Cav32 inh -3.8 (no result: TNAP act mid DEA, Smad3 FoxH1 inh)
CC(/C=N\NC(=O)Cn1c(C)nc2ccccc21)=C\c1ccccc1	none (no result: TNAP act mid DEA, Smad3 FoxH1 inh, Cav32 inh, DAT uptake mod)
O=C(CN1CCCCCC1)OCCN=C1NS(=O)(=O)c2ccccc21	none
N#CC1=C(c2ccccc2)N=P(N2CCOCC2)(N2CCOCC2)N=C1N1CCOCC1	none (no result: PostGolgi yeast, PostGolgi ctrl, Cav32 inh, DAT uptake mod)
CCC(=O)Nc1ccc2c(c1)ncn2-c1ccc(OC)cc1	DAT uptake mod 2.9 (no result: PostGolgi yeast, TNAP act mid DEA, PostGolgi ctrl)
CCOc1ccccc1N1CC(C(=O)NCCc2ccc(S(N)(=O)=O)cc2)CC1=O (configuration not stated)	none (no result: TNAP act mid DEA, Smad3 FoxH1 inh)
CCOc1ccc(Nc2cc(=O)oc3ccccc23)cc1	PostGolgi ctrl 48 (no result: TNAP act mid DEA)
C=CCSc1nnc(-c2ccncc2)n1-c1ccc(OCC)cc1	PostGolgi ctrl 31.4
Cc1cccc2cc(CN(CCN3CCOCC3)C(=O)NCc3ccccc3)c(=O)[nH]c12	none
O=C(c1cccc(F)c1)N1CCN=C1SCc1cccnc1	none
Oc1ccc2ccccc2c1/C=N/c1nc2c(s1)CCCC2	none (no result: TNAP act mid DEA, Smad3 FoxH1 inh)
CCOC(=O)c1cc2c(C)n(-c3ccc(C)cc3)c(C)c2ccc1=O	Cav32 inh -7.4 (no result: TNAP act mid DEA, Smad3 FoxH1 inh)
O=C(Nc1nc2ccccc2s1)C1CCCN1S(=O)(=O)c1ccc(Cl)cc1 (configuration not stated)	PostGolgi ctrl 68, Cav32 inh -5.3
CCN(CC)S(=O)(=O)c1cc(C(=O)OCC(=O)c2ccc3c(c2)NC(=O)CO3)ccc1Cl	none (no result: TNAP act mid DEA, Smad3 FoxH1 inh)
Cc1cc(C)nc(NC(=O)c2c(-c3c(Cl)cccc3Cl)noc2C)n1	DAT uptake mod -2.9
Cc1ccc(SCc2nc3ccccc3n2CC(=O)Nc2ccc(Cl)cc2)cc1	none (no result: TNAP act mid DEA, Smad3 FoxH1 inh)
O=C(NCCCN1CCN(Cc2ccccc2)CC1)C1CCN(c2nnc(-n3cccc3)s2)CC1	none
CCOC(=O)c1c(NC(=O)c2c(Br)cnn2C)c(C#N)nn1-c1ccccc1	PostGolgi ctrl 41 (no result: TNAP act mid DEA)
Cc1ccc(C)c(NC(=O)C2C3CCCC2C3c2ccccc2)c1 (configuration not stated)	none (no result: TNAP act mid DEA, Smad3 FoxH1 inh)
CCCc1ccc(OCC(O)CN2CCN(c3ccccc3)CC2)cc1 (configuration not stated)	PostGolgi yeast 72.5, PostGolgi ctrl 85.4
Cc1ccc(C)c(Cn2cnc3c(cnn3C(C)(C)C)c2=O)c1	Cav32 inh -4.8 (no result: TNAP act mid DEA)
COc1ccc(-n2c(Cc3cccn3C)nnc2SCC(=O)Nc2ccc3c(c2)OCCO3)cc1	Cav32 inh -10
Cc1nc2sccn2c(=O)c1CCN1CCC(=C(c2ccccc2)c2ccc(F)cc2)CC1	DAT uptake mod -3.5 (no result: PostGolgi yeast, PostGolgi ctrl)
CCCCCCc1cc2cc(S(=O)(=O)c3ccc(Cl)cc3)c(=O)oc2cc1O	none (no result: PostGolgi yeast, TNAP act mid DEA, Smad3 FoxH1 inh, PostGolgi ctrl)
O=C(NCCCc1ccccc1)C1CCN(c2nnc(-n3cccc3)s2)CC1	PostGolgi ctrl 39
CCOC(=O)c1nn(-c2ccccc2)c(C#N)c1NC(=O)c1nn(CC)cc1Br	PostGolgi ctrl 44
Clc1ccc2c(c1)CNc1c(ncnc1N1CCOCC1)O2	none
COc1ccc(-n2c(COc3ccc4ccccc4c3)nnc2SCC(=O)NCc2ccco2)cc1	Cav32 inh -6.4 (no result: TNAP act mid DEA)
CCOC(=O)C1CCCN(C(=O)Cn2nc(CC)n3c(cc4sccc43)c2=O)C1 (configuration not stated)	PostGolgi ctrl 53
Cn1c(Cn2c(=O)sc3ccccc32)nnc1SCC(=O)Nc1ccc2c(c1)OCO2	none
COC(=O)c1c(NC(=O)CSc2nnc(CNc3ccc(Cl)cc3)o2)sc(C)c1C	none (no result: TNAP act mid DEA)
Cc1ccc(Cn2nnnc2CN2CCC(c3nc4ccc(Cl)cc4[nH]3)CC2)cc1	PostGolgi ctrl 74, Cav32 inh -5.7 (no result: TNAP act mid DEA, Smad3 FoxH1 inh)
CCn1cc(C(=O)OCC(=O)OC2CC(C)CCC2C(C)C)c(=O)c2ccc(C)nc21 (configuration not stated)	Cav32 inh -6.4
CCOC(=O)C(=CNc1ccc(C)cc1C)C(=O)OCC	none (no result: TNAP act mid DEA, Smad3 FoxH1 inh)
COc1ccc2c(=O)c(-c3cnn(-c4ccccc4)c3)c(C)oc2c1	PostGolgi yeast 34 (no result: TNAP act mid DEA)
Cc1cc(C)c2cc(CN(CCO)C(=O)Nc3ccc(Cl)cc3)c(=O)[nH]c2c1	PostGolgi ctrl 47
CC(C)CNC(=O)c1ccccc1Oc1ccccc1	none (no result: TNAP act mid DEA)
COC(=O)CN(c1ccc(OC)cc1)S(=O)(=O)c1c(C)noc1C	PostGolgi ctrl 33.1
COc1ccc(NC(=O)c2cccs2)cc1	none (no result: PostGolgi yeast, TNAP act mid DEA, PostGolgi ctrl)
CCC1CCc2c(sc(NC(=O)c3ccoc3C)c2C(N)=O)C1 (configuration not stated)	PostGolgi ctrl 30
CC(=O)C1=C(C)NC(SCC(=O)c2ccc(Cl)cc2Cl)=C(C#N)C1c1ccco1 (configuration not stated)	PostGolgi ctrl 34
Cc1ccc(C(=O)C2=C(O)C(=O)N(c3ncccn3)C2c2cccc(Cl)c2)o1 (configuration not stated)	none (no result: PostGolgi yeast, PostGolgi ctrl, Cav32 inh, DAT uptake mod)
C/C(CC(=O)Nc1ccccc1-c1ccccc1)=N\NC(=O)COc1ccc(C)cc1Br	Cav32 inh -6.5 (no result: TNAP act mid DEA)
COc1ccccc1CC1(C)NC(=O)N(CC(=O)N2CCc3ccccc3C2)C1=O (configuration not stated)	none
Cc1cccc(-c2cc3nc4c(c(N5CCCC(O)C5)n3n2)CCC4)c1 (configuration not stated)	PostGolgi ctrl 79, DAT uptake mod 3.4
O=C(NNC(=S)NC(=O)C12CC3CC(CC(C3)C1)C2)c1ccncc1	PostGolgi yeast 42, PostGolgi ctrl 48, Cav32 inh -4.3 (no result: TNAP act mid DEA, Smad3 FoxH1 inh)
Cc1onc(-c2c(F)cccc2Cl)c1C(=O)Nc1cccc2nsnc12	PostGolgi ctrl 42
CCCC(=O)C1=C(O)C(C(=O)OC)C(C)(C)CC1=Nc1ccccc1 (configuration not stated)	none (no result: Cav32 inh)
Cc1cc(C)c(Cn2c(=O)n(CCCC(=O)NCc3ccco3)c(=O)c3sccc32)c(C)c1	none (no result: TNAP act mid DEA)
COc1ccc(Nc2nc(NCCO)nc(OC)n2)cc1	none (no result: TNAP act mid DEA)
C=CCc1ccc(OCCOCCOc2ccccc2[N+](=O)[O-])c(OC)c1	Cav32 inh -4.6 (no result: TNAP act mid DEA, Smad3 FoxH1 inh)
Cn1nc(OC(=O)Nc2ccc(Cl)cc2)cc1C(F)(F)F	DAT uptake mod -2.9 (no result: TNAP act mid DEA)
COc1cc2c(cc1OC)-c1cc(OCCN3CCOCC3)nc(=O)n1CC2	none
CC(O)C(O)C(O)C(O)C1NCCS1 (configuration not stated)	none
Cc1ccc2c(c1)c1ncnc(N3CCN(c4ccccc4)CC3)c1n2C	PostGolgi ctrl 53 (no result: Cav32 inh)
CSCSC1=C(C#N)C(c2ccc(Cl)cc2)C(C(C)=O)=C(C)N1 (configuration not stated)	Cav32 inh -5.5 (no result: Smad3 FoxH1 inh)
